ADAM10 inh: inhibitors of human ADAM10. O14672. recombinant ADAM10, EDANS/DABCYL FRET peptide cleavage, 3 h. inhibition, % at 7 µM. 370,000 compounds, 0.62% hits. AID 720582;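 active means inhibition above a per-campaign cutoff equal to the mean of compounds falling between control-based bounds plus 3 SD, cut at about 20% in these data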;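 further: 0% = DMSO wells while the 100% control is not disclosed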
ADAM17 inh: ADAM17 inhibition, QFRET primary screen; P78536; recombinant ADAM17, EDANS/DABCYL FRET peptide cleavage; inhibition, % at 6.95 µM; 370,000 compounds, 0.83% hits;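 active means inhibition above the mean of compounds lying between control limits plus 3 SD, set per campaign, cut at about 8.5% in these data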;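 further: 0% = DMSO-only wells as the low control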
Target sequence (P78536 215-824 limits assumed): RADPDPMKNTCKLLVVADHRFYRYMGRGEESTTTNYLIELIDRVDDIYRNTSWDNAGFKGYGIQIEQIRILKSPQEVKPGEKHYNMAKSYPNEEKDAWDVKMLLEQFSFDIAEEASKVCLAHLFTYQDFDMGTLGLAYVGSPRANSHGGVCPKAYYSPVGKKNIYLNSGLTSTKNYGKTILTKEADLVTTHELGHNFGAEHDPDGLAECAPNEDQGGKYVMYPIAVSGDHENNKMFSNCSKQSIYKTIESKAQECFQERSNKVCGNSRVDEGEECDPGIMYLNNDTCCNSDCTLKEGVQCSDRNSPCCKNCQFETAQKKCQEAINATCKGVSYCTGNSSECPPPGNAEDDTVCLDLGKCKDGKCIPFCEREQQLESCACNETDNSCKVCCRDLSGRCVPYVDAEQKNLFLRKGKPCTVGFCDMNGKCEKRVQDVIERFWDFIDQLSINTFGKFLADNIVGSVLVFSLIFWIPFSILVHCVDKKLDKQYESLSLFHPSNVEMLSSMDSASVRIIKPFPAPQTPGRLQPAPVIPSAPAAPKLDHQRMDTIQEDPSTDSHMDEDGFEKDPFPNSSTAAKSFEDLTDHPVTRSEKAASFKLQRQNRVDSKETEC
NR3A LBD binder: NR3A (human) ligand-binding domain modulation. NR3A LBD differential scanning fluorimetry, Tm shift; 0% = protein alone, 100% = glycine-bound protein. Tm shift relative to glycine control, % at 25 µM. 340,000 compounds, 2.5% hits. AID 1259313;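 active means melting temperature shift of at least 10% of the positive control shift, at one fixed dose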
FAS TE block: inhibitors of human fatty acid synthase thioesterase domain; P49327; recombinant FAS-TE, OMFH fluorogenic substrate, fluorescence endpoint; inhibition, % at 15 µM; 360,000 compounds, 0.67% hits; AID 602261;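 active means compounds whose normalised, plate-corrected inhibition of enzyme fluorescence in the single-dose primary screen is 50% or more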;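 further: 0% = DMSO with enzyme and 100% = substrate without enzyme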
KLK7 zymogen act: proKLK7 (human) activation, primary screen | purified proKLK7, EDANS-DABCYL substrate fluorescence; 100% is mature enzyme control, 0% vehicle | P49862 | 370,000 compounds, 0.9% hits | AID 652039 | activation, % at 7 µM;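 active means activation above the mean of all tested compounds plus 3 SD, computed per campaign excluding outliers beyond control limits, cut at about 13% in these data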
ADAM10 ctr: counter-screen for ADAM17 exosite inhibitors: inhibitors of human ADAM10; shares compounds with ADAM17 inh; recombinant ADAM10, EDANS/DABCYL FRET peptide cleavage, 3 h; inhibition, % at 6.95 µM; 2,900 compounds, 47% hits;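 active means mean inhibition over the triplicate runs exceeds the activity threshold set in the earlier primary screen, cut at about 20% in these data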;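 further: 0% = DMSO wells and 100% = marimastat wells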
ADAM17 confirm: human ADAM17 inhibition, confirmation | AID 743257 | 2,900 compounds, 65% hits | inhibition, % at 6.95 µM | shares compounds with ADAM17 inh | recombinant ADAM17, EDANS/DABCYL QFRET peptide cleavage;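 active means mean inhibition across replicates above the hit cutoff set in the primary screen, cut at about 8.5% in these data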;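 further: 0% = DMSO wells and 100% = marimastat wells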
Starred values were filed as active, the others as inactive; / = not tested or not shown. A selection: hits, their analogues and other compounds. The true share with any hit is near 4.6%.

SMILES	ADAM10 inh	ADAM17 inh	NR3A LBD binder	FAS TE block	KLK7 zymogen act	ADAM10 ctr	ADAM17 confirm
OC(c1ccccc1)(c1ccccc1)C1CCN(CCCOc2ccc(Br)cc2)CC1	9	6	/	/	0	/	/
COC(=O)C1=C(C(=O)OC)SC2(S1)C(C(=O)OC)=C(C(=O)OC)SC1=C2c2cccc(C)c2NC1(C)C	13	13*	-1	-4	1	19	11*
O=c1cc(-c2ccccc2Cl)oc2c(NS(=O)(=O)c3ccccc3OC(F)(F)F)ccc(O)c12	15	8.9*	-3	/	0	34*	20*
COC(=O)c1cc2c(c3c4ccccc4n(S(=O)(=O)c4ccccc4)c13)C(=O)N(Cc1ccc(C(F)(F)F)cc1)C2	-1	-2	/	/	-2	/	/
O=C(N/N=C/c1cccnc1)c1ccc([N+](=O)[O-])cc1	14	8.9*	-1	1	0	12	9.0*
COC(=O)C[C@@H]1CC[C@H]2[C@@H](COc3ccc(NC(=O)Nc4ccccc4Cl)cc3C(=O)N2C)O1	-3	-3	/	/	0	/	/
Cc1nc(NC(=O)C2CC2)sc1C(=O)Nc1cccc(Cl)c1	-5	0	-10	10	0	/	/
CCCC1(CCC)NC(=O)N(CC(=O)Nc2ccc(Cl)c(S(=O)(=O)N3CCOCC3)c2)C1=O	16	15*	-2	-2	0	3	2
O=C(O)CC/C(=C\c1ccc(N2CCOCC2)c([N+](=O)[O-])c1)c1nc2ccccc2s1	9	4	5	-5	1	/	/
COc1ccc(OC)c(NC(=O)CSc2nc(O)cc(=O)n2CC(C)C)c1	8	9.3*	-12	-3	0	3	4
O=C(CSc1nc2cc(Cl)ccc2s1)Nc1cccc(S(=O)(=O)N2CCOCC2)c1	20	11*	6	32	0	20*	10*
CCCNC(=O)C1(C)CCN1C(=O)c1ccccc1CCc1ccccc1 (stereo not given)	7	8.8*	/	-3	0	-3	0
COc1cc(/C=N/NC(=O)c2ccc(CN3c4cccc5cccc(c45)S3(=O)=O)cc2)cc(OC)c1O	-129	-47	2	6	-7	/	/
CC(=O)N(c1ccccc1C)C1CCCC1	-4	3	-8	-7	1	/	/
COC(=O)C1=C(C)N(Cc2ccccc2C(F)(F)F)C(=NCc2cc(OC)c(OC)c(OC)c2)NC1c1ccccc1 (stereo not given)	-14	0	/	/	0	/	/
Cc1ccccc1OCc1nc(-c2ccc(NC(=O)c3cccs3)cc2)no1	5	12*	20*	22	0	-63	-12
O=C(NCCc1ccc2c(c1)OCO2)c1cc(-c2ccccc2)c(N2CCOCC2)s1	6	0	/	/	-1	/	/
COc1ccc([C@H]2CC(=O)C=C(c3ccc(F)cc3OCc3ccccc3)C2)cc1OC	18	9.8*	12*	28	0	11	6
CCOc1ccc(CN(C)C(=O)c2ccc(S(=O)(=O)N(C)c3ccccc3OC)cc2)cc1	16	18*	1	21	0	4	5
C=CC[C@H]1c2ccccc2[C@H]2N3N=Cc4ccccc4[C@H]3[C@H](CCc3ccccc3)C(=O)N2N1C(=O)c1ccccc1	15	11*	/	/	-2	5	8
C=CCC[C@@H](Cc1ccc(F)cc1)C(=O)OC[C@@H]1CCCN1C(=O)[C@@H](CC=C)CC(=O)N[C@@H](CO)Cc1ccccc1	20	9.1*	-8	48	0	11	9.3*
CCOC(=O)N1CCC(n2c(SCC(=O)Nc3ccccc3OC)nc3ccccc3c2=O)CC1	17	10*	1	36	0	29*	16*
CN(C)S(=O)(=O)c1ccc(Cl)c(NC(=O)COC(=O)CCC2CCCCC2)c1	18	12*	-14	23	1	32*	17*
CN(C)C(=O)c1cccc(-c2cnc3c(NC=O)cc(-c4ccccc4Cl)cn23)c1	-40	-16	/	4	2	/	/
COc1ccc(Oc2ccc(/C=C/C(=O)c3ccc(O)cc3)cc2[N+](=O)[O-])cc1	16	9.6*	20*	-41	0	38*	22*
SMILES	ADAM10 inh	ADAM17 inh	NR3A LBD binder	FAS TE block	KLK7 zymogen act	ADAM10 ctr	ADAM17 confirm
CCOC(=O)[C@H]1[C@H]2COc3ccc(Br)cc3[C@@H]2N2C(=O)CN(Cc3ccc(C)cc3)C(=O)[C@@]12C	16	9.6*	0	23	1	28*	17*
O=C(Nc1ccc(Br)cc1)c1cccc(S(=O)(=O)Nc2ccccn2)c1	-8	0	7	1	0	/	/
Cc1cc(S(=O)(=O)N2CCC3(CC2)OCCN3S(=O)(=O)c2cccs2)ccc1F	13	12*	-2	24	0	13	9.2*
O=C(CN1C(=O)S/C(=C\c2ccc(F)cc2)C1=O)Nc1cccc(S(=O)(=O)NCc2ccco2)c1	9	9.2*	11*	33	-1	21*	12*
COc1ccc(C2c3ccc4ccccc4c3Oc3ncn(CCN4CCOCC4)c(=N)c32)cc1 (stereo not given)	18	9.2*	-3	5	0	12	8
CC(C)(C)OC(=O)[C@H](Cc1ccccc1)NCC(=O)OCc1ccc(C(=O)NCc2ccccc2)cc1	13	8.7*	/	/	0	11	8
COc1ccc(Nc2oc(-c3ccc(Cl)cc3)nc2C#N)cc1	-61	-20	-4	0	0	/	/
CCOc1ccc(NC(=O)CN(C)CC(=O)Nc2cc(Cl)ccc2C#N)cc1OCC	12	9.0*	2	0	0	1	1
CCOC(=O)[C@@]12CCC3=C1N(CCC3)C(=O)[C@H](CC(=O)NCCCOC)C2	-13	-9	/	/	0	/	/
O=c1[nH]c2cc(Br)c(Br)nc2[nH]1	-7	0	/	/	0	/	/
Cc1ccc(S(=O)(=O)N(C)CC(=O)NNC(=O)Cc2ccccc2F)cc1	5	11*	1	-6	0	19	11*
Cc1cccc(-c2cccc3c4c([nH]c23)[C@@H]2C[C@H](N(C)C(=O)OCc3ccccc3)[C@H]([C@H](C)O)CN2CC4)c1	-60	-14	/	/	-1	/	/

Bioassay records: PubChem, several laboratories
